A selection: hits, their analogues and other compounds. The true share with any hit is near 1.3%.
Keap1 Nrf2 FP – Keap1-Nrf2 (human) interaction inhibition. 340,000 tested, 0.15% active. Keap1 Kelch-Nrf2 peptide fluorescence polarization, 1536-well. Q14145. inhibition, % at 9.4 µM. AID 504523; in the data active means inhibition above about 12%;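 further: human Keap1 Kelch domain with fluorescein labeled Nrf2 9mer peptide probe; 0% = neutral control wells and 100% = peptide positive control; higher means more block of Keap1 binding to Nrf2 peptide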
Target sequence (Q14145 whole entry, looked up, the tested form may be a part): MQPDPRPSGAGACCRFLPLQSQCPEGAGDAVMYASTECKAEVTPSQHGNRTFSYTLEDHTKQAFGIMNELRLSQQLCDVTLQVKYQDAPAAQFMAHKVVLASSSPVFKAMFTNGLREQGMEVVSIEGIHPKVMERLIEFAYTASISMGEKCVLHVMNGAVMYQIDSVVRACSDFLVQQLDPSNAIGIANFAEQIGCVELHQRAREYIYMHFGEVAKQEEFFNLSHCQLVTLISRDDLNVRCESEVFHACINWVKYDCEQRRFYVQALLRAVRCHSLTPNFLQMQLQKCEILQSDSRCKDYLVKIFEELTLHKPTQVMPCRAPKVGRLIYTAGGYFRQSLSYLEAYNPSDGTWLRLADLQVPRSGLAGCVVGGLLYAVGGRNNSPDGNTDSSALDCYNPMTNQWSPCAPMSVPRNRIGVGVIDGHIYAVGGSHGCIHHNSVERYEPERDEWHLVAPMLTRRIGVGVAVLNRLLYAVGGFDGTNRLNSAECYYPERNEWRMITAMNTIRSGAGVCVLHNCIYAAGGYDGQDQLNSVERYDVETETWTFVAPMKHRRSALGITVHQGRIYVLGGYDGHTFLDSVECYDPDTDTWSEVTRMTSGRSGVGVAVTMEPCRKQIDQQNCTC
E coli Lon inh – E. coli protease La inhibition; purified E. coli Lon protease, fluorescence polarization; inhibition, % at 7.94 µM; 360,000 tested, 0.42% active; in the data active means inhibition above about 13%, passing the limit was not always enough;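 further: 0% = enzyme with probe and DMSO and 100% = no enzyme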
LANA-H2A inh – blocks KSHV LANA binding to histone H2A/H2B. 320,000 tested, 0.6% active. cell-free LANA-H2A/H2B peptide, fluorescence polarization. inhibition, % (no concentration beside the values); in the data active means inhibition mostly above about 10%, no sharp cut-off; inactive means mostly below about 6.7%
Cardiac RTF inh – cardiac RTF calcium desensitization; inhibition, % at 7.15 µM; 340,000 tested, 0.12% active; P19429+P45379; AID 493244; IANBD-labeled cardiac RTF, Ca2+ fluorescence;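 active means inhibition above the mean inhibition of all tested compounds plus 3 SD, cut at about 17% in these data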;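 further: assay run at fixed EC70 calcium of 1.6 mM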
C-LANA FP – KSHV C-LANA DNA binding inhibition. inhibition, % at 9 µM. MBP-C-LANA/FAM-LBS DNA binding, fluorescence polarization. AID 504423. 340,000 tested, 0.078% active;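 active means highest replicate inhibition at or above 60% at 9 µM, even if other replicates fall short; inactive means all replicates below 60% inhibition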;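 further: 0% = neutral control wells and 100% = 4 µM acridine orange control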
cardiac RTF act – increases calcium sensitivity of human cardiac regulated thin filaments; P19429+P45379; activation, % at 7.2 µM; 340,000 tested, 0.24% active; AID 493008; IANBD-labeled TnC RTF fluorescence at EC20 calcium; 0% EC20 calcium, 100% full calcium;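 active means activation above the mean over all tested compounds plus 3 SD, cut at about 30% in these data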;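 further: rise in fluorescence read as greater calcium sensitivity of cardiac thin filaments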
* hit, by the source's call; i = inactive; x = no result shown; + = active, no number; ! = not active in a repeat.

SMILES	Keap1 Nrf2 FP	E coli Lon inh	LANA-H2A inh	Cardiac RTF inh	C-LANA FP	cardiac RTF act
O=S(=O)(/C=C/c1ccccc1)c1ccccc1	-1	-14	-1	1	2	0
O=C(COc1ccc([N+](=O)[O-])cc1)Nc1cccc2nsnc12	1	1	8	-5	-1	8
CC(C(=O)NCc1cccs1)N1CCN(S(=O)(=O)c2ccc3c(c2)OCCCO3)CC1 (stereo unspecified)	1	-5	x	-4	1	3
O=C1CSC(=S)N1/N=C/c1cc(Br)c(O)c(Br)c1	-263	i	-29	-120	-22	56*
COc1ccc(OC)c(C(C)NC(=O)C23CC4CC(CC(C4)C2)C3)c1 (stereo unspecified)	0	-5	5	-2	109*	-7
CCOC(=O)c1c(C)oc2c1c(C=NC1CCS(=O)(=O)C1)c(O)c1ccccc12 (stereo unspecified)	-7	-1	3	-3	4	1
CC(C)[C@H](NC(=O)c1ccc(Cl)cc1Cl)C(=O)NNc1cccc(C(=O)O)c1	0	0	15*	-7	-2	3
Cc1cc(C(=O)NC2CCCc3c2cnn3-c2ccccc2F)nc(C)n1 (stereo unspecified)	3	-7	-2	3	-1	-6
CCOc1ccc(-n2c(=O)c3sccc3n(CC(=O)NC3CCCCC3)c2=O)cc1	1	6	29*	3	-2	-11
COc1ccc(N(CC(=O)Nc2cc(C)ccc2C)S(=O)(=O)c2c(C)noc2C)cc1	0	4	4	4	0	-4
CCCCn1c(N)c(N(C)C(=O)c2ccc(OCC3CCCO3)cc2)c(=O)[nH]c1=O (stereo unspecified)	0	8	x	-3	-1	-2
CC(=NNC(=O)c1ccncc1)c1ccc2ccccc2c1O	-24	i	x	-66	-20	48*
Cc1ccc(NC(=O)CN2C(=O)NC3(CCc4ccccc43)C2=O)cc1S(=O)(=O)N1CCCCC1 (stereo unspecified)	1	1	-1	-3	-2	-5
Cc1ccc(-c2noc(C3CCCN(C(=O)c4cccc(F)c4)C3)n2)cc1 (stereo unspecified)	-7	0	16*	0	1	6
CCCCN(C)C1=CC2=CC(=C(C#N)C#N)CCC2CC1 (stereo unspecified)	-129	i	0	i	-18	+
Cc1nc2c(n1C1CCCCC1)C(=O)c1ccccc1C2=O	-5	7	2	-5	-1	-2
CC(=O)Cc1nsc(NC(=O)c2ccc(-c3cccc(Cl)c3)o2)n1	-1	-3	3	3	1	1
CCn1c(=O)c(C(=O)NNC(=O)c2ccccc2Br)c(O)c2ccccc21	-4	12	27*	-10	-1	2
Cc1cc(NC(=S)Nc2ccccc2)ccc1Br	-2	-2	22*	-11	-1	15
CCOC(=O)CCCCC(=O)c1[nH]c(=O)[nH]c1C[n+]1ccccc1	x	x	17*	x	x	x
CC(NCC(=O)Nc1ccccc1C(=O)NC1CC1)c1cccc(C(F)(F)F)c1 (stereo unspecified)	0	-4	11*	-15	0	14
CN(CC(=O)Nc1ccccc1C(F)(F)F)C(=O)C1CCN(S(=O)(=O)c2ccc3c(c2)OCCO3)CC1	0	-12	-5	-6	0	-4
O=C(Cc1ccc([N+](=O)[O-])cc1)c1ccc(O)cc1O	0	-3	6	4	-1	-5
Cc1ccc(N2C(=O)c3cccc4c([N+](=O)[O-])ccc(c34)C2=O)c2cccnc12	1	9	4	-3	1	0
CCC[C@H]1COCCS(=O)(=O)N1Cc1ccc(Br)cc1	x	x	0	x	x	x
SMILES	Keap1 Nrf2 FP	E coli Lon inh	LANA-H2A inh	Cardiac RTF inh	C-LANA FP	cardiac RTF act
CCN(CC)c1ccc(/C=C/c2cc(-c3ccccc3)c3ccccc3n2)cc1	-5	-333	-6	-430	5	320*
O=C(NNS(=O)(=O)c1ccc(Br)cc1)c1cccs1	-8	7	17*	-3	1	1
O=C(NCc1ccncc1)C(=O)NC1CC1	-4	8	+	-1	1	5
CCN1CCc2c(sc(NC(=O)Nc3ccc(Cl)c(Cl)c3)c2C(N)=O)C1	-47	-269	-13	i	18	152*
Nc1nc(N)c(Cc2ccc(Cl)cc2Cl)c(N)n1	0	10	32*	-1	0	-4
COc1ccc(C(CNC(=O)c2oc3ccccc3c2C)N2CCCC2)cc1 (stereo unspecified)	-4	-23	-1	-5	1	-3
CCN(Cc1ccncc1)Cc1nc(-c2ccc(C(=O)OC)cc2)no1	-2	-7	9.6*	-2	-1	2
COc1ccc(N2CCN(CCNC(=O)CCCn3c(=O)[nH]c4cc(Cl)ccc4c3=O)CC2)cc1	-10	4	19*	-5	7	-5
COCC(=O)N1CCC(Oc2ccc(C(=O)N(C)C(C)c3ccon3)cc2)CC1 (stereo unspecified)	-1	2	-1	-1	2	-1
CN1C(=O)C(O)(CC(=O)c2ccccc2O)c2cc(Br)ccc21 (stereo unspecified)	-2	-3	47*	-12	-1	8
COc1ccc(C2CC(=O)C(C=NCC(C)C)=C(O)C2)cc1 (stereo unspecified)	1	-15	-2	-13	0	-6
CCOC(=O)CC1C(=O)NCCN1c1nc2ccc(C)cn2c(=O)c1/C=C1\SC(=S)N(CC(C)C)C1=O (stereo unspecified)	-141	-249	-31	-231	-4	182*
O=S(=O)(Nc1ccc2c(c1)OCO2)c1ccc(F)c(F)c1	-6	-12	27*	-3	-3	-1
COC(=O)c1ccc2nc(NC(=O)COC(=O)CSc3nc(C)cc(C)n3)sc2c1	1	-3	2	10	1	5
O=C(Nc1ccc(-n2cnnn2)cc1)c1cc(S(=O)(=O)N2CCCC2)ccc1Cl	1	-6	x	-13	-2	5
Cc1ccc(-n2c(C)cc(C(=O)CN3CCOCC3)c2C)cc1C	-5	1	1	-24	-2	3
Cc1ccc(S(=O)(=O)Oc2ccccc2/C=N/NC(N)=S)cc1	1	-12	0	0	0	-5
O=C(c1ccccn1)N(CC1CCCO1)C1(C(=O)NC2CCCCC2)CCCCC1 (stereo unspecified)	-5	-2	25*	3	0	4
COC(=O)c1sccc1NC(=O)Nc1ccccc1F	1	-19	12*	-8	-1	-4
COc1ccc(CNCC(O)(c2ccc(Cl)cc2)c2ccc(Cl)cc2)cc1OC	-3	-5	0	-2	0	-2
CCOC(=O)C1=C[C@]2(CC)CCCN3CCc4c(n1c1ccccc41)[C@@H]32	-4	-6	19*!	-1	0	1
O=C(COc1ccccc1)Nc1nccs1	-4	-1	28*	5	0	2
N#CC(c1nc2ccccc2nc1N1CCCC1)S(=O)(=O)c1ccccc1 (stereo unspecified)	-3	-2	17*	-31	2	12

Screening data: PubChem BioAssay, several laboratories
